# Laboratory results taken from PubChem BioAssay AID1851 (National Center for Advancing Translational Sciences (NCATS), 2009).
# The whole screen tested about 16,000 compounds, of which about 5,100 (32%) were called active. Roughly 25% stayed inconclusive and do not appear here. Calls come from the whole dose curve; as a rule, active = well fitted curve in the direction sought with a large enough effect; inconclusive = small, poorly fitted or top-dose-only effect, or effect the other way; inactive = no such curve, though single readings can be large or run the other way. This is one part of the list.
# Target: Cytochrome P450 3A4 (Homo sapiens) (UniProt P08684)
# Experiment: Cytochrome panel assay with activity outcomes
# Conditions: recombinant CYP, pro-luciferin dealkylation, luminescence, p450-cyp3a4; series mostly up to 57.1 µM
# % is set by controls: 0 for no effect and ±100 for the full control effect.
# Chain of Cytochrome P450 3A4 (Homo sapiens) (P08684 whole entry, looked up): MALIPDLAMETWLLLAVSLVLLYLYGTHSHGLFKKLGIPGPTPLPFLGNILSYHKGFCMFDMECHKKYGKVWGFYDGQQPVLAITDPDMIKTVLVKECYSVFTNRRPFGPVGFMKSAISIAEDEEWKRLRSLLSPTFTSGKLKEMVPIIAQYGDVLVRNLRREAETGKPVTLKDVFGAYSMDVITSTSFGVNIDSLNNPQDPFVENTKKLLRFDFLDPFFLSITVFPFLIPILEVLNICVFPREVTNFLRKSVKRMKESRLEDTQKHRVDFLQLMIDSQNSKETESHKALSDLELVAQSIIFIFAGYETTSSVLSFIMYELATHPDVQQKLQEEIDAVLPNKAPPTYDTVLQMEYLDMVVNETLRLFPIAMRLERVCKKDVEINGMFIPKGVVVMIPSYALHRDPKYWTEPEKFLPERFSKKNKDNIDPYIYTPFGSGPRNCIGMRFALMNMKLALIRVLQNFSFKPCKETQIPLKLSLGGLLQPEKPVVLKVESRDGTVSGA
SMILES,AC50,"activity, negative = inhibition"
COc1ccc(C2=NOC(C(=O)Nc3ccc(C(C)=O)cc3)C2)cc1OC (stereo unspecified),8.91 µM (active),
COC(=O)[C@@]1(Cc2ccc(F)cc2)[C@@H]2[C@@H](CC(=O)[C@H]2CC(=O)C(=O)N2CCCC2)CN1C(=O)c1ccccc1,1.58 µM (active),
CC1CCN(C(=O)C2CCN(S(=O)(=O)c3cccc4nonc34)CC2)CC1,inactive,
O=C(CN1CCCC1)N/N=C/c1ccc(-c2cccc(Cl)c2)o1,,13.8% [at 2.29 µM] (inactive)
Cn1c(=O)n2n(c1=O)[C@H]1[C@H](O)[C@H]3O[C@@H]3/C(=N/OC[C@@H](O)COCc3ccco3)[C@@H]1CC2,,-23.8% [at 11.4 µM] (inactive)
Cc1ccc(NC(=O)CCC(=O)c2ccc(F)cc2)cc1Cl,12.6 µM (active),
CCOc1ccc(C(C)=O)cc1N1C(=O)C2C(C1=O)C1C=CC2C12CC2 (stereo unspecified),inactive,
CNC(=O)c1ccc(-c2sc3nc(N4CCOCC4)c4c(c3c2N)CC(C)(C)OC4)o1,2.82 µM (active),
CCOC(=O)N1CCC(NC(=O)CCC(=O)N2CC(C)Oc3ccc(C)cc32)CC1 (stereo unspecified),8.91 µM (active),
Cc1ccc(OCc2ccc(C(=O)Nc3nccs3)o2)cc1C,11.2 µM (active),
c1ccc(CNc2ncnc3ccc(-c4ccc5c(c4)OCO5)cc23)cc1,2 µM (active),
O=C(NCCCN1CCN(c2ccccc2F)CC1)C1CCC(=O)N1C1CCCCC1 (stereo unspecified),inactive,
Cc1c(NC(=O)Nc2c(Cl)cccc2Cl)c(=O)n(-c2ccccc2)n1C,,4.74% [at 11.4 µM] (inactive)
CC(C)(C)c1ccccc1OCCN1CCCC1,inactive,
C[C@@H](C(=O)NCc1nc2ccccc2[nH]1)[C@@H]1C[C@@]1(C)[C@@H](NC(=O)OCc1ccccc1)c1ccccc1,1 µM (active),
c1cncc(CNc2ncncc2-c2ccc3c(c2)OCO3)c1,0.398 µM (active),
CSc1nncn1/N=C/c1ccc2c(c1)OCO2,8.91 µM (active),
Cc1nn(Cc2ccc(Cl)cc2)c(C)c1NC(=O)CSc1nc2c(c(C(F)(F)F)n1)CCc1ccccc1-2,3.16 µM (active),
CCc1cccc2c(C=C(C#N)C#N)cn(CC(=O)N3CCCCC3)c12,inactive,
O=C(Nc1ccc2nc(-c3ccc(Br)o3)[nH]c2c1)c1ccco1,14.1 µM (active),
O=C(CCN1C(=O)C2C3C=CC(C3)C2C1=O)N1CCN(c2cccc(Cl)c2)CC1 (stereo unspecified),1.12 µM (active),
O=c1c(-c2nc3ccccc3s2)cccn1Cc1ccc(Cl)cc1,14.1 µM (active),
c1ccc(C(c2ccccc2)N2CCCC3(CCNCC3)C2)cc1,1.26 µM (active),
O=C(c1ccncc1)N1CCC2(CC1)CCN(C(c1ccccc1)c1ccccc1)CC2,inactive,

SMILES,AC50,"activity, negative = inhibition"
Cc1cnc(CNc2ncncc2-c2cccc(C#N)c2)cn1,2 µM (active),
CC(=O)OC[C@@H]1O[C@H](CCO/N=C\[C@@H](C)[C@H](OCc2ccccc2)C(C)C)C=C[C@@H]1OC(C)=O,,-26.2% [at 11.4 µM] (inactive)
CS(=O)(=O)Nc1cccc(-c2ccc3ncnc(NC4CC4)c3c2)c1,6.31 µM (active),
CCN(CC)C[C@@H](O)c1ccc2ccc3ccccc3c2c1,,-25.1% [at 11.4 µM] (inactive)
O=C(O)/C=C\c1ccc(O)c(O)c1,inactive,
CC(C)(C)c1ccc(CN(Cc2ccco2)Cc2nnnn2C2CCCC2)cc1,1.41 µM (active),
COC(=O)[C@@]1(Cc2ccccc2)[C@H]2c3cc(C(=O)N4CCCC4)n(Cc4ccccn4)c3C[C@H]2CN1C(=O)c1ccccc1,2 µM (active),
CCOC(=O)N1CCC(NC(=O)C2CCN(S(=O)(=O)N3CCCC3)CC2)CC1,inactive,
CCCc1nnc(SCC(=O)N2CCCCC2)n1CCCOC,inactive,
Cc1ccc(-n2c3c(c(=O)[nH]c2=O)C(C(F)(F)F)(C(F)(F)F)NC(=O)N3)cc1,,-3.33% [at 2.29 µM] (inactive)
O=C(CSc1nnc(-c2ccccn2)n1Cc1ccco1)Nc1ccc2c(c1)OCO2,0.891 µM (active),
CN(C)C(N)=NCCC[C@H](N)C(=O)O,inactive,
COc1ccc(NC(C)=O)cc1NC(=O)CN1CCN(CC(=O)Nc2ccccc2Cl)CC1,12.6 µM (active),
C#C[C@H](N)CCC(=O)O,inactive,
O=[N+]([O-])c1ccc([C@@H](Nc2ccccc2)c2ccc3cccnc3c2O)cc1,,-23.7% [at 11.4 µM] (inactive)
CCn1nccc1C(=O)Nc1nc2ccccc2n1CCN1CCCCC1,inactive,
CNC(=O)c1c(I)c(C(=O)NCC(=O)Nc2c(I)c(C(=O)O)c(I)c(C(=O)NCCO)c2I)c(I)c(N(C)C(C)=O)c1I,,-1.74% [at 25.6 µM] (inactive)
Cc1ccc(C)c(S(=O)(=O)N2CCC(c3nc4c(nnn4Cc4ccc(F)cc4)c(=O)[nH]3)CC2)c1,6.31 µM (active),
O=C(COc1ccc([N+](=O)[O-])cc1)NCc1ccccc1,inactive,
CC(C)CCNC(=O)Cc1ccccc1[N+](=O)[O-],inactive,
Cn1cc(-c2nc3cnc(N4CCNCC4)nc3n(Cc3ccc(F)cc3)c2=O)c2ccccc21,12.6 µM (active),
Cc1ccc(C(=O)N2C3C=CC(C3)C2(C(F)(F)F)C(F)(F)F)cc1 (stereo unspecified),1.12 µM (active),
O=c1c(-c2ccccc2)nc2cnc(N3CCNCC3)nc2n1Cc1ccc(F)cc1,3.16 µM (active),
Cc1ccc(N(C(=O)Cn2nnc(-c3ccc(F)cc3)n2)C(CC(C)C)C(=O)NCC2CCCO2)cc1 (stereo unspecified),14.1 µM (active),

SMILES,AC50,"activity, negative = inhibition"
Cc1c(Cl)c([N+](=O)[O-])nn1CC(=O)Nc1c(C)n(C)n(-c2ccccc2)c1=O,inactive,
CC(C)=CC(=O)Nc1nnc(C(C)C)s1,,15.7% [at 2.29 µM] (inactive)
O=C(O)C/C(=C\c1ccco1)C(=O)O,,-18.3% [at 11.4 µM] (inactive)
N[C@H](C(=O)O)c1cccc(O)c1,inactive,
CC(=O)[C@H](C(=N)C#N)C(=O)Nc1ccccc1,,3.78% [at 11.4 µM] (inactive)
COc1ccc(CN(CCN(C)C)c2ccccn2)cc1,inactive,
Cc1ccc(CSc2nnc(C(F)(F)F)n2Cc2ccc(F)cc2)cc1,3.16 µM (active),
Cc1cc(OC(=O)c2ccccc2Br)cc(=O)n1C,,-13.2% [at 11.4 µM] (inactive)
Cc1ccc(Oc2cc(N3CCOCC3)nc(-c3ccccc3)n2)cc1,14.1 µM (active),
COc1ccc(CCN2C(=O)C(Oc3ccccc3C)C2c2ccc3c(c2)OCO3)cc1OC (stereo unspecified),0.501 µM (active),
Cn1c(=O)n(CCC(=O)O)c2ccccc21,inactive,
Cc1ccc(Sc2cc(Cl)nc(N)n2)cc1,inactive,
Cn1c(=O)n2n(c1=O)[C@H]1[C@H](O)[C@H]3O[C@H]3C(=O)[C@H]1CC2,,-16.9% [at 11.4 µM] (inactive)
Cc1ccc([N+](=O)[O-])cc1NC(=S)NC(=O)C(C)(C)C,inactive,
C/C(=N/S(=O)(=O)c1ccc(Cl)c(Cl)c1)OCC(C)(C)C,,-5.85% [at 11.4 µM] (inactive)
CCn1ncc(/C=C/C(=O)NCc2cn(C)nc2C)c1C,inactive,
O=C(NCCNC[C@@H](O)COc1ccc(O)cc1)N1CCOCC1,inactive,
COc1ccccc1C(=O)Nc1cc2c(ccc3ccccc32)oc1=O,inactive,
COCCNc1ncnc2ccc(-c3ccccc3OC)cc12,15.8 µM (active),
N#Cc1c(-c2ccccc2)ccnc1Oc1ccccc1,inactive,
Cc1cc(OC(=O)c2cc(F)c(F)cc2Cl)nc(C)n1,inactive,
Cc1cccc(NCCNc2cccc(C)c2)c1,25.1 µM (active),
N[C@H](C(=O)O)[C@H](OCc1ccccc1)C(=O)O,inactive,
CCn1c(COc2ccccc2)nnc1SCC(=O)Nc1cc(OC)ccc1OC,10 µM (active),

SMILES,AC50,"activity, negative = inhibition"
C=C(C)[C@H]1CC=C(C)/C(=N/NC(=O)CNc2ccccc2OC)C1,10 µM (active),
CCOC(=O)c1ccc(NC(=O)CC2NCCNC2=O)cc1 (stereo unspecified),inactive,
CCOc1ccc(C(CC(=O)O)NC(=O)COc2ccccc2)cc1 (stereo unspecified),inactive,
CCCNC(=O)OC[C@H]1O[C@@H](CCO/N=C\[C@@H](NS(=O)(=O)c2ccc(C)cc2)[C@H](C)/C=C\CC(=O)OC)C=C[C@@H]1Oc1ccc(OC)cc1,3.16 µM (active),
Cc1cc2c(nc1C)CCCCN2C[C@H](C)O/N=C\[C@@H](C)[C@H](OCc1ccccc1)C(C)C,3.98 µM (active),
O=C(N/N=C\c1cn(-c2ccccc2)nc1-c1ccccc1)c1ccc(Br)o1,3.98 µM (active),
COC(=O)c1ccc(Oc2nc(N(C)C)nc(N3CCOCC3)n2)cc1,,14.7% [at 11.4 µM] (inactive)
CCOC(=O)c1cc(-c2ccc(Cl)cc2)nc2c1c(C)nn2CCC#N,25.1 µM (active),
CC(=O)NS(=O)(=O)c1ccc(NC(=S)NC(=O)C(C)(C)C)cc1,inactive,
C[C@@H](C(=O)Nc1ccc2ccccc2c1)[C@H]1C[C@]1(C)[C@H](NP(=O)(c1ccccc1)c1ccccc1)c1ccccc1,2 µM (active),
Cc1noc(C)c1C(=O)N1CCC[C@@]2(CCN(Cc3ccccc3)C2)C1,12.6 µM (active),
CCn1c(-c2ccccc2Cl)nn(CC(=O)Nc2ccc(OC)cc2)c1=S,5.01 µM (active),
O=C(O)CC1(C(=O)O)CCCCC1,,-15.2% [at 11.4 µM] (inactive)
COc1ccc(CN[C@H](C)C(=O)O)cc1,,0.14% [at 11.4 µM] (inactive)
Cc1ccc(C)n1CCN1CCN(CC(=O)Nc2cc(C(F)(F)F)ccc2Cl)CC1,25.1 µM (active),
OC(Cc1nc2ccccc2[nH]1)c1ccccc1Cl (stereo unspecified),10 µM (active),
CCOc1ccc(-n2c(SCC(=O)Nc3ccccc3C)n[nH]c2=O)cc1,12.6 µM (active),
C1CCN(CC[C@@H]2CCCCN2)CC1,,-2.6% [at 11.4 µM] (inactive)
O=C(c1cccc(F)c1)N1CCC[C@@]2(CCN(c3cccc(-c4ccccc4)c3)C2)C1,7.94 µM (active),
COc1ccc(NC(=O)CN2CCN(CC(=O)Nc3ccccc3Cl)CC2)cc1,10 µM (active),
COc1ccc(C(=O)CN(C(=O)c2ccc(Cl)cc2)N2C(=O)c3ccccc3C2=O)cc1,8.91 µM (active),
CCC(=O)Nc1ccc(C(=O)NNC(=O)c2cccs2)cc1,inactive,
CC(=O)N(C)c1nnc(-c2cnccn2)s1,inactive,
CNc1cc(-c2c(C)noc2C)ncn1,inactive,
